Measurements: PubChem BioAssay
Several values for one entry are separate records, joined by “and”; a condition that tells them apart may be missing. Identical values can stand only once. Activity calls are given as the source filed them. No stated cut-off is given here; in the data, active means inhibition above about 80%; inactive means the rest.

Assay: UWB1.289_BRCA1 ovarian cancer growth, cell-based, BGB or cisplatin combinations (AID 1671459)
Conditions: UWB1.289 BRCA1 ovarian carcinoma, drug combinations, cisplatin combination, concentration series, at 5 µM, stronger effect = higher value

Compound | inhibition
Cc1c(N)nc(C(CC(N)=O)NCC(N)C(N)=O)nc1C(=O)NC(C(=O)NC(C)C(O)C(C)C(=O)NC(C(=O)NCCc1nc(-c2nc(C(=O)NCCC[S+](C)C)cs2)cs1)C(C)O)C(O[C@@H]1O[C@@H](CO)[C@@H](O)[C@H](O)[C@@H]1O[C@H]1O[C@H](CO)[C@@H](O)[C@H](OC(N)=O)[C@@H]1O)c1cnc[nH]1 (stereo not given in full) | 31.9% and 22.9%
O=c1[nH]c(=O)n(C2OC(CO)C(O)C2O)cc1F (stereo not given) | 118%
O=P(O)(NCCCl)NCCCl | -23%
CC1(C)C(C(=O)Nc2ccc(S(=O)(=O)c3ccc(NC(=O)C4C(C)(C)C4(C)C)cc3)cc2)C1(C)C | -16%
CCC1(O)C(=O)OCc2c1cc1n(c2=O)Cc2cc3ccccc3nc2-1 (stereo not given) | 118% and 106%
NC(Cc1ccc(N(CCCl)CCCl)cc1)C(=O)O (stereo not given) | 41.4%
COc1cc([C@@H]2c3cc4c(cc3[C@H](O)[C@H]3COC(=O)[C@H]23)OCO4)cc(OC)c1O | 64.1% and 63.1%
COc1cc(C2c3cc4c(cc3C(O)C3COC(=O)C23)OCO4)cc(OC)c1OC (stereo not given) | 70.5%

Assay: drug combination toxicity in non-malignant astrocytes – cell-based, BGB or cisplatin IC20 combos, cytotoxicity control for chromothriptic childhood tumor combination screen (AID 1671460);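 further: cells exposed to compounds for 96 hours before viability readout; 0% = vehicle and 100% = killing control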
Conditions: Human astrocytes, viability inhibition, drug combinations; at 0.5 µM; stronger effect = higher value

Compound | inhibition
Cc1c(N)nc(C(CC(N)=O)NCC(N)C(N)=O)nc1C(=O)NC(C(=O)NC(C)C(O)C(C)C(=O)NC(C(=O)NCCc1nc(-c2nc(C(=O)NCCC[S+](C)C)cs2)cs1)C(C)O)C(O[C@@H]1O[C@@H](CO)[C@@H](O)[C@H](O)[C@@H]1O[C@H]1O[C@H](CO)[C@@H](O)[C@H](OC(N)=O)[C@@H]1O)c1cnc[nH]1 (stereo not given in full) | 35.7% (inactive) and 41.9% (inactive)
O=c1[nH]c(=O)n(C2OC(CO)C(O)C2O)cc1F (stereo not given) | 57.3% (inactive)
O=P(O)(NCCCl)NCCCl | -6.45% (inactive)
CC1(C)C(C(=O)Nc2ccc(S(=O)(=O)c3ccc(NC(=O)C4C(C)(C)C4(C)C)cc3)cc2)C1(C)C | 4.8% (inactive)
CCC1(O)C(=O)OCc2c1cc1n(c2=O)Cc2cc3ccccc3nc2-1 (stereo not given) | 60.8% (inactive) and 77.6% (inactive)
NC(Cc1ccc(N(CCCl)CCCl)cc1)C(=O)O (stereo not given) | 16.9% (inactive)
COc1cc([C@@H]2c3cc4c(cc3[C@H](O)[C@H]3COC(=O)[C@H]23)OCO4)cc(OC)c1O | 69.7% (inactive) and 62.4% (inactive)
COc1cc(C2c3cc4c(cc3C(O)C3COC(=O)C23)OCO4)cc(OC)c1OC (stereo not given) | 85.4% (active)

Same assay, conditions: Human astrocytes, viability inhibition, drug combinations; measured here: combo with BGB IC20; at 0.5 µM; stronger effect = higher value

Compound | inhibition
Cc1c(N)nc(C(CC(N)=O)NCC(N)C(N)=O)nc1C(=O)NC(C(=O)NC(C)C(O)C(C)C(=O)NC(C(=O)NCCc1nc(-c2nc(C(=O)NCCC[S+](C)C)cs2)cs1)C(C)O)C(O[C@@H]1O[C@@H](CO)[C@@H](O)[C@H](O)[C@@H]1O[C@H]1O[C@H](CO)[C@@H](O)[C@H](OC(N)=O)[C@@H]1O)c1cnc[nH]1 (stereo not given in full) | 41.1% and 49.2%
O=c1[nH]c(=O)n(C2OC(CO)C(O)C2O)cc1F (stereo not given) | 56.2%
O=P(O)(NCCCl)NCCCl | -2.47%
CC1(C)C(C(=O)Nc2ccc(S(=O)(=O)c3ccc(NC(=O)C4C(C)(C)C4(C)C)cc3)cc2)C1(C)C | 12.4%
CCC1(O)C(=O)OCc2c1cc1n(c2=O)Cc2cc3ccccc3nc2-1 (stereo not given) | 60.1% and 81.6%
NC(Cc1ccc(N(CCCl)CCCl)cc1)C(=O)O (stereo not given) | 22.5%
COc1cc([C@@H]2c3cc4c(cc3[C@H](O)[C@H]3COC(=O)[C@H]23)OCO4)cc(OC)c1O | 66.6% and 57.1%
COc1cc(C2c3cc4c(cc3C(O)C3COC(=O)C23)OCO4)cc(OC)c1OC (stereo not given) | 85.6%

Same assay, conditions: Human astrocytes, viability inhibition, drug combinations; measured here: combo with cisplatin IC20; at 0.5 µM; stronger effect = higher value

Compound | inhibition
Cc1c(N)nc(C(CC(N)=O)NCC(N)C(N)=O)nc1C(=O)NC(C(=O)NC(C)C(O)C(C)C(=O)NC(C(=O)NCCc1nc(-c2nc(C(=O)NCCC[S+](C)C)cs2)cs1)C(C)O)C(O[C@@H]1O[C@@H](CO)[C@@H](O)[C@H](O)[C@@H]1O[C@H]1O[C@H](CO)[C@@H](O)[C@H](OC(N)=O)[C@@H]1O)c1cnc[nH]1 (stereo not given in full) | 9.83% and 15.3%
O=c1[nH]c(=O)n(C2OC(CO)C(O)C2O)cc1F (stereo not given) | 38.9%
O=P(O)(NCCCl)NCCCl | -6.44%
CC1(C)C(C(=O)Nc2ccc(S(=O)(=O)c3ccc(NC(=O)C4C(C)(C)C4(C)C)cc3)cc2)C1(C)C | -16.1%
CCC1(O)C(=O)OCc2c1cc1n(c2=O)Cc2cc3ccccc3nc2-1 (stereo not given) | 47.8% and 70.6%
NC(Cc1ccc(N(CCCl)CCCl)cc1)C(=O)O (stereo not given) | 4.4%
COc1cc([C@@H]2c3cc4c(cc3[C@H](O)[C@H]3COC(=O)[C@H]23)OCO4)cc(OC)c1O | 62.5% and 52.4%
COc1cc(C2c3cc4c(cc3C(O)C3COC(=O)C23)OCO4)cc(OC)c1OC (stereo not given) | 76.9%

Assay: BT084 cell growth, single and combined drugs, ICGC_MB145, cisplatin and BGB IC40 combos (AID 1671461);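 further: cells exposed to drugs for 96 hours; 0% = vehicle DMSO and 100% = high DMSO full killing control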
Conditions: BT084 medulloblastoma cells, drug combinations, at 0.5 µM, stronger effect = higher value

Compound | inhibition
Cc1c(N)nc(C(CC(N)=O)NCC(N)C(N)=O)nc1C(=O)NC(C(=O)NC(C)C(O)C(C)C(=O)NC(C(=O)NCCc1nc(-c2nc(C(=O)NCCC[S+](C)C)cs2)cs1)C(C)O)C(O[C@@H]1O[C@@H](CO)[C@@H](O)[C@H](O)[C@@H]1O[C@H]1O[C@H](CO)[C@@H](O)[C@H](OC(N)=O)[C@@H]1O)c1cnc[nH]1 (stereo not given in full) | -4.03% (inactive) and -7.21% (inactive)
O=c1[nH]c(=O)n(C2OC(CO)C(O)C2O)cc1F (stereo not given) | -22.9% (inactive)
O=P(O)(NCCCl)NCCCl | -3.8% (inactive)
CC1(C)C(C(=O)Nc2ccc(S(=O)(=O)c3ccc(NC(=O)C4C(C)(C)C4(C)C)cc3)cc2)C1(C)C | -6.8% (inactive)
CCC1(O)C(=O)OCc2c1cc1n(c2=O)Cc2cc3ccccc3nc2-1 (stereo not given) | 14.3% (inactive) and 17% (inactive)
NC(Cc1ccc(N(CCCl)CCCl)cc1)C(=O)O (stereo not given) | -14.6% (inactive)
COc1cc([C@@H]2c3cc4c(cc3[C@H](O)[C@H]3COC(=O)[C@H]23)OCO4)cc(OC)c1O | 23.1% (inactive) and 7.97% (inactive)
COc1cc(C2c3cc4c(cc3C(O)C3COC(=O)C23)OCO4)cc(OC)c1OC (stereo not given) | 45.2% (inactive)
